Results taken from article PMC7862700, “An all-to-all approach to the identification of sequence-specific readers for epigenetic DNA modifications on cytosine”.

Key:
Assay in all cases: DAPPL (digital affinity profiling via proximity ligation, sequencing); 10 mM Tris-HCl pH 7.5, 50 mM NaCl, 1 mM DTT, 4% glycerol, room temperature, 30 min; GST-TFs on glutathione beads, 16-mer random dsDNA library, 0.1% formaldehyde crosslink after washing; high values mean tight binding
FEV = biological target: T1, FEV (Homo sapiens, UniProt Q99581 1-238); details: protein: recombinant; tags: N-terminal GST; dsDNA, one strand shown
T1 sequence: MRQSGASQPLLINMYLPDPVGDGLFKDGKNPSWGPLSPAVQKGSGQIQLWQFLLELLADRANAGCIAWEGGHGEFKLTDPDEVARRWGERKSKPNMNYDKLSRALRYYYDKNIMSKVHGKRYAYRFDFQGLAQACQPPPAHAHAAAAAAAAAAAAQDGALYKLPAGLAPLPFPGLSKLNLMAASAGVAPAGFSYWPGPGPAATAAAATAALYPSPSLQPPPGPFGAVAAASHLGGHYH
Outline: (§1)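 Human transcription factors fused to GST were expressed in yeast, captured on glutathione beads, given DNA barcodes and pooled with a GST-only negative control. Pools were incubated with 200 nmole of a 16-mer random double-stranded DNA library in Tris/NaCl/DTT/glycerol buffer at room temperature for 30 min. They were then washed, crosslinked with 0.1% formaldehyde, proximity-ligated (BsaI/T4 ligase, 1 h, 37 °C), PCR-amplified and sequenced on an Illumina NextSeq500. Binding signal is each 6-mer's read frequency for a factor divided by its frequency for the GST control.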

ETV5 = ETV5 (Homo sapiens, UniProt P41161 1-510); details: protein: recombinant; tags: N-terminal GST; dsDNA, one strand shown
Outline: as §1

HSF1 = HSF1 (Homo sapiens, UniProt Q00613 1-529); details: protein: recombinant; tags: N-terminal GST; chain copies: 3; dsDNA, one strand shown
Outline: as §1

SPIC = biological target: T2, SPIC (Homo sapiens, UniProt Q8N5J4 1-248); details: protein: recombinant; tags: N-terminal GST; dsDNA, one strand shown
T2 sequence: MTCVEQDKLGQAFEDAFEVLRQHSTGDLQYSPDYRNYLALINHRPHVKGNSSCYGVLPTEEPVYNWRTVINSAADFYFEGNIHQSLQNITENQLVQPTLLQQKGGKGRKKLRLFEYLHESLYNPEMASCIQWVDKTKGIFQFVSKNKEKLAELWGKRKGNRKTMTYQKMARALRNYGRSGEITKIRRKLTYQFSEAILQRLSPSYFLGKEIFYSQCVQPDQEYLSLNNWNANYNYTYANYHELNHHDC
Outline: as §1

ELF4 = ELF4 (Homo sapiens, UniProt Q99607 1-663); details: protein: recombinant; tags: N-terminal GST; dsDNA, one strand shown
Outline: as §1

ELK4 = biological target: T3, ELK4 (Homo sapiens, UniProt P28324-2 1-405); details: protein: recombinant; tags: N-terminal GST; dsDNA, one strand shown
T3 sequence: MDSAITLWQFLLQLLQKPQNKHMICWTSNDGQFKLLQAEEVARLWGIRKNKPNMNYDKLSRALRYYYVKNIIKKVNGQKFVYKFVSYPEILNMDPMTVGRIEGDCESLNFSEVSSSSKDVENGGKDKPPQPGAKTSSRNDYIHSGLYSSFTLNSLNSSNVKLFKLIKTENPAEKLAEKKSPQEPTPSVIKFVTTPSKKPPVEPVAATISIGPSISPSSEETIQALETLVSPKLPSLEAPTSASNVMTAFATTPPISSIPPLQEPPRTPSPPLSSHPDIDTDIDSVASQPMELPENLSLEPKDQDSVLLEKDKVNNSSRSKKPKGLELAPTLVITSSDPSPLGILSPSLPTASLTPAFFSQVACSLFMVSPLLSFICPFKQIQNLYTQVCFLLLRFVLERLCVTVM
Outline: as §1

ETV2 = biological target: T4, ETV2 (Homo sapiens, UniProt O00321 1-342); details: protein: recombinant; tags: N-terminal GST; dsDNA, one strand shown
T4 sequence: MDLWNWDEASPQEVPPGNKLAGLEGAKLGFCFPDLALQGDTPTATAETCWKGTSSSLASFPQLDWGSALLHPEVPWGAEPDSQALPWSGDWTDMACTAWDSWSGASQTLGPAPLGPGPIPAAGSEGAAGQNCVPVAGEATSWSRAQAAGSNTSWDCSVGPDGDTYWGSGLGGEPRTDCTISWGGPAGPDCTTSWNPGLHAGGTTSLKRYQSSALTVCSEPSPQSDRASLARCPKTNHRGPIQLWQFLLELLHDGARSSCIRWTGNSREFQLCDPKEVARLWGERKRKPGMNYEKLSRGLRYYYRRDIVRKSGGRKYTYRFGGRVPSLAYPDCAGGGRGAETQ
Outline: as §1

ELF3 = biological target: T5, ELF3 (Homo sapiens, UniProt P78545 1-371); details: protein: recombinant; tags: N-terminal GST; dsDNA, one strand shown
T5 sequence: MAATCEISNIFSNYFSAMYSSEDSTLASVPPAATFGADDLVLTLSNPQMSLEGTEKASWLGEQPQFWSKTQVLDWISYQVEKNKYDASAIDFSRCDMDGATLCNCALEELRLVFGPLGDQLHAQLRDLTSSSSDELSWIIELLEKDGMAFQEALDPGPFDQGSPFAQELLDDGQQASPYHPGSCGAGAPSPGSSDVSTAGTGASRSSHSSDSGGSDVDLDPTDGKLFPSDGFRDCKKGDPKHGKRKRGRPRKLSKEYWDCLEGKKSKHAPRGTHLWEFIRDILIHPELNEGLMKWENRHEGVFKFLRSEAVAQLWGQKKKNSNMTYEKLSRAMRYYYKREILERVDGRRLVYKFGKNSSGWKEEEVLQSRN
Outline: as §1

CRX = CRX (Homo sapiens, UniProt O43186 1-299); details: protein: recombinant; tags: N-terminal GST; dsDNA, one strand shown
Outline: as §1

ETV1 = ETV1 (Homo sapiens, UniProt P50549 1-477); details: protein: recombinant; tags: N-terminal GST; dsDNA, one strand shown
Outline: as §1

ERF = biological target: T6, ERF (Homo sapiens, UniProt P50548 1-548); details: protein: recombinant; tags: N-terminal GST; dsDNA, one strand shown
T6 sequence: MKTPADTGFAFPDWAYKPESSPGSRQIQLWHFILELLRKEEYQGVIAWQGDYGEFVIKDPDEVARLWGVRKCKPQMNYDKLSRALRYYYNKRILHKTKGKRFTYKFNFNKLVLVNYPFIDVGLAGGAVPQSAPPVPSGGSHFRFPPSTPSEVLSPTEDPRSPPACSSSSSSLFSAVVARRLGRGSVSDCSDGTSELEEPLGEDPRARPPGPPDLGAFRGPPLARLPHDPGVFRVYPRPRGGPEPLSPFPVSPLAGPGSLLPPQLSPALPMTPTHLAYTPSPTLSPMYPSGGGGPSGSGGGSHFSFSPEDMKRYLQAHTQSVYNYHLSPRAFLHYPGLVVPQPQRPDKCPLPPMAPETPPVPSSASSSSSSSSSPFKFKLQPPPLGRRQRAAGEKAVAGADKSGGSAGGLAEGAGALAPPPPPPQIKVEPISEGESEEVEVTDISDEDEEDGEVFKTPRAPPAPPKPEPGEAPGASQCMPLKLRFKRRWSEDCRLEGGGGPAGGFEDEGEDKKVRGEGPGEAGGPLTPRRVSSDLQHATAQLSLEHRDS
Outline: as §1

ETV3L = biological target: T7, ETV3L (Homo sapiens, UniProt Q6ZN32 1-361); details: protein: recombinant; tags: N-terminal GST; dsDNA, one strand shown
T7 sequence: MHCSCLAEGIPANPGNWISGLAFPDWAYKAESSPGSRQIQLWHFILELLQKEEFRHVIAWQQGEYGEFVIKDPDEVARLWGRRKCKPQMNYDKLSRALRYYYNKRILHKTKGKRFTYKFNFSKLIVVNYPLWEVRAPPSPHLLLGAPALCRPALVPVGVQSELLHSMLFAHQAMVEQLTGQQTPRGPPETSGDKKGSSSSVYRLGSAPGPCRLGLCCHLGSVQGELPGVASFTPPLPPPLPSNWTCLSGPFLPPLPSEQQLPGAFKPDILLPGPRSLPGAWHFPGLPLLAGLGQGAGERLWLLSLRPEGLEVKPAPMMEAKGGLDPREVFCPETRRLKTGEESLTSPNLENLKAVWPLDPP
Outline: as §1

ETS2 = biological target: T8, ETS2 (Homo sapiens, UniProt P15036 1-469); details: protein: recombinant; tags: N-terminal GST; dsDNA, one strand shown
T8 sequence: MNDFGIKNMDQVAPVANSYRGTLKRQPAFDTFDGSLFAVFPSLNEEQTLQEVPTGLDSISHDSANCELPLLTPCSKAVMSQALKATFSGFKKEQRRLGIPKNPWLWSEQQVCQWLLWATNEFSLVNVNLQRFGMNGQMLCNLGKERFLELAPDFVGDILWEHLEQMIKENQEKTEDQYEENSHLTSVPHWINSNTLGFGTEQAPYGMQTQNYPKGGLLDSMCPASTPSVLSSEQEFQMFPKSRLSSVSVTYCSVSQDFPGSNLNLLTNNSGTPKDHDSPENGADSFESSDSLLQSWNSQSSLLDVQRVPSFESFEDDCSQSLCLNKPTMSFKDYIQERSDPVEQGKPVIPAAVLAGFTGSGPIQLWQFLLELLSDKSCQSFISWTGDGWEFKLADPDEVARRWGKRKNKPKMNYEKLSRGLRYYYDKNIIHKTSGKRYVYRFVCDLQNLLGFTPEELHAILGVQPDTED
Outline: as §1

SPDEF = biological target: T9, SPDEF (Homo sapiens, UniProt O95238 1-335); details: protein: recombinant; tags: N-terminal GST; dsDNA, one strand shown
T9 sequence: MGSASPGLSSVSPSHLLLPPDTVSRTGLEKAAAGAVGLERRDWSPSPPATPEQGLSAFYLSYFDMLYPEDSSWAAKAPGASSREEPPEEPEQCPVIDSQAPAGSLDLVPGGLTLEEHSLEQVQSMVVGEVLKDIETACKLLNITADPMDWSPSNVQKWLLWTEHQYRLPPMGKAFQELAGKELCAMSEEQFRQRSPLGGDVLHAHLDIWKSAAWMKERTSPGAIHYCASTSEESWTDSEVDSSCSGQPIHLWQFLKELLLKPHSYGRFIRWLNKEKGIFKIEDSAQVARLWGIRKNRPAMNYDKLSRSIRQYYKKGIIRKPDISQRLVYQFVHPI
Outline: as §1

ETV7 = biological target: T10, ETV7 (Homo sapiens, UniProt Q9Y603 1-341); details: protein: recombinant; tags: N-terminal GST; dsDNA, one strand shown
T10 sequence: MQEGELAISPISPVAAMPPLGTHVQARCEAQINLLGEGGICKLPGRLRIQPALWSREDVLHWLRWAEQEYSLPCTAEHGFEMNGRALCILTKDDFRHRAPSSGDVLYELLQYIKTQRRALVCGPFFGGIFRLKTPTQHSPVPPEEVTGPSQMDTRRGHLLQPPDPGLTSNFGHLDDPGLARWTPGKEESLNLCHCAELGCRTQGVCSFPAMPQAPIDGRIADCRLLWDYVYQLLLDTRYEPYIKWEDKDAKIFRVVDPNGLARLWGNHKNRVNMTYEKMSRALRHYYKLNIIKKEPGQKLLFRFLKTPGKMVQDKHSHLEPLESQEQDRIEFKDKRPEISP
Outline: as §1

ELF5 = biological target: T11, ELF5 (Homo sapiens, UniProt Q9UKW6-2 1-255); details: protein: recombinant; tags: N-terminal GST; dsDNA, one strand shown
T11 sequence: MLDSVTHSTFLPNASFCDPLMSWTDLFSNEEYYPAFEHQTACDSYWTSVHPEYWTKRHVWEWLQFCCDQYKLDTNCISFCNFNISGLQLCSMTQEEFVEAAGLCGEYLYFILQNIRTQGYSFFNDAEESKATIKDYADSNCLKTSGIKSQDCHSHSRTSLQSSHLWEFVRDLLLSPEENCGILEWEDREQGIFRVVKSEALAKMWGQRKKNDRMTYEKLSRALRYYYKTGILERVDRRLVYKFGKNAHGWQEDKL
Outline: as §1

ETV3 = biological target: T12, ETV3 (Homo sapiens, UniProt P41162-2 1-143); details: protein: recombinant; tags: N-terminal GST; dsDNA, one strand shown
T12 sequence: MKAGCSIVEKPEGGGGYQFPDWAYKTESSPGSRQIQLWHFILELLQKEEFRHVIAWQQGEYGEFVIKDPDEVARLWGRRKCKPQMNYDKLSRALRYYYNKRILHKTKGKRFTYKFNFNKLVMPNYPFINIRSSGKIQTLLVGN
Outline: as §1

ETV6 = ETV6 (Homo sapiens, UniProt P41212 1-452); details: protein: recombinant; tags: N-terminal GST; dsDNA, one strand shown
Outline: as §1

Chain of ETV6 (P41212 whole entry): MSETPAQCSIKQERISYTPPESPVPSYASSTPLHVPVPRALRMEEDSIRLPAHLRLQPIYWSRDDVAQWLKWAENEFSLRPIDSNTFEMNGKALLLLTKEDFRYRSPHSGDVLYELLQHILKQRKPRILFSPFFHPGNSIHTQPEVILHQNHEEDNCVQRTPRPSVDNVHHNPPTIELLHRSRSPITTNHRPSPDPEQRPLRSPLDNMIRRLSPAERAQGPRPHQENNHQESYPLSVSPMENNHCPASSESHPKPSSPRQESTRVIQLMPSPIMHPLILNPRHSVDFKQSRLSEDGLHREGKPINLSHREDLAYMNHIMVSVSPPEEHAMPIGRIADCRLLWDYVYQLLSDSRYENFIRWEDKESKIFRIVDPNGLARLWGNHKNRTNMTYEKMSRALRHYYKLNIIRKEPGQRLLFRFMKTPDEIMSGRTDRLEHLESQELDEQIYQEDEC
Chain of ETV5 (P41161 whole entry): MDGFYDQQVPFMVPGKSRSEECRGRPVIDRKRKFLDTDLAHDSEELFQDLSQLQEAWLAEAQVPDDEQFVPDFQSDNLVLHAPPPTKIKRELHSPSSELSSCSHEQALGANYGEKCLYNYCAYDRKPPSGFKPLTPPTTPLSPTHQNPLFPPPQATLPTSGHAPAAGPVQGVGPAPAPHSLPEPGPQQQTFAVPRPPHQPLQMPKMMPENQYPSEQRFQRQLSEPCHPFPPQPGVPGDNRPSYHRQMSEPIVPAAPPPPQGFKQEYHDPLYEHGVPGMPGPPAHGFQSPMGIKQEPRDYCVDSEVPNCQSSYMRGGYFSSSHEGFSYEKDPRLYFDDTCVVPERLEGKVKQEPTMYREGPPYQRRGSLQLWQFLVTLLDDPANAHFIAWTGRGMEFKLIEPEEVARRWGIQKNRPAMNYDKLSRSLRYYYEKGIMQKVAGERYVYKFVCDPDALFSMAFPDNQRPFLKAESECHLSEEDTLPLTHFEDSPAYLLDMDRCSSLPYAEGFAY
Chain of ELF4 (Q99607 whole entry): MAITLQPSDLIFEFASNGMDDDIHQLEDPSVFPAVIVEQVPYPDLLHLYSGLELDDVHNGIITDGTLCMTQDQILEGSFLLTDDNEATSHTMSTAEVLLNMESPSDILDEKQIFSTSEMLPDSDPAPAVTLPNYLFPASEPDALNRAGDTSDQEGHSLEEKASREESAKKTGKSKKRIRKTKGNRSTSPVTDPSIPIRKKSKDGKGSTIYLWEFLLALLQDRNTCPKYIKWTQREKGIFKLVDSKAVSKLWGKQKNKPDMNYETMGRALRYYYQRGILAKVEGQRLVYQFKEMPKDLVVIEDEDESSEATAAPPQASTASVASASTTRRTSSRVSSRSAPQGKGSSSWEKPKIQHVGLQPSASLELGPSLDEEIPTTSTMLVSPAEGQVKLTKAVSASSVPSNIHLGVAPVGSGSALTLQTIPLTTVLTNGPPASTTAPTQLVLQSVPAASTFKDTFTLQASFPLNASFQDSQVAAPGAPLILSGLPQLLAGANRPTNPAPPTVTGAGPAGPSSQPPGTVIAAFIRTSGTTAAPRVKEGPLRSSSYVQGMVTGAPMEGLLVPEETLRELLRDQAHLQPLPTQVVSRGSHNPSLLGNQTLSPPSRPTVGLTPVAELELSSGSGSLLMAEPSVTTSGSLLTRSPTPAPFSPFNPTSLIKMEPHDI
Chain of CRX (O43186 whole entry): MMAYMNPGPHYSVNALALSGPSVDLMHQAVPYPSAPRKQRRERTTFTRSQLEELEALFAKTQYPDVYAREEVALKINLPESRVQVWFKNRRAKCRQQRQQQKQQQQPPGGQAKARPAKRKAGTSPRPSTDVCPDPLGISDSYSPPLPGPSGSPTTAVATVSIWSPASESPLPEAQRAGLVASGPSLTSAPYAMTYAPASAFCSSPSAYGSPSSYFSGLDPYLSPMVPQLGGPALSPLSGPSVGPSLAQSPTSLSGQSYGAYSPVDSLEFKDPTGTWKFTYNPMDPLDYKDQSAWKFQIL
Chain of ETV1 (P50549 whole entry): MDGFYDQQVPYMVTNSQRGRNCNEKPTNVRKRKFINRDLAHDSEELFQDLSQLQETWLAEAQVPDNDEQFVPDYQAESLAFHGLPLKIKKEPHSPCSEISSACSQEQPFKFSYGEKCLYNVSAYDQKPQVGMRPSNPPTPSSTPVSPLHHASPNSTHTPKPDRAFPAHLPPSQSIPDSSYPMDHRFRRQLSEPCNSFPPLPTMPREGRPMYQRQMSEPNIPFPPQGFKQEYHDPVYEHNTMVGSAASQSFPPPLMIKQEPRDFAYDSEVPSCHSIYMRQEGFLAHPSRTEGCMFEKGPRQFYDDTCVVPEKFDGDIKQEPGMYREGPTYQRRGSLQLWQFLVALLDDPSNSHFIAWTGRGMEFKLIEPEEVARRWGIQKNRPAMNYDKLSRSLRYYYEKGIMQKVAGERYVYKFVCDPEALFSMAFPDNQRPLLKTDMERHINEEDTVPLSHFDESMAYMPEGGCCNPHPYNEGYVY
Chain of HSF1 (Q00613 whole entry): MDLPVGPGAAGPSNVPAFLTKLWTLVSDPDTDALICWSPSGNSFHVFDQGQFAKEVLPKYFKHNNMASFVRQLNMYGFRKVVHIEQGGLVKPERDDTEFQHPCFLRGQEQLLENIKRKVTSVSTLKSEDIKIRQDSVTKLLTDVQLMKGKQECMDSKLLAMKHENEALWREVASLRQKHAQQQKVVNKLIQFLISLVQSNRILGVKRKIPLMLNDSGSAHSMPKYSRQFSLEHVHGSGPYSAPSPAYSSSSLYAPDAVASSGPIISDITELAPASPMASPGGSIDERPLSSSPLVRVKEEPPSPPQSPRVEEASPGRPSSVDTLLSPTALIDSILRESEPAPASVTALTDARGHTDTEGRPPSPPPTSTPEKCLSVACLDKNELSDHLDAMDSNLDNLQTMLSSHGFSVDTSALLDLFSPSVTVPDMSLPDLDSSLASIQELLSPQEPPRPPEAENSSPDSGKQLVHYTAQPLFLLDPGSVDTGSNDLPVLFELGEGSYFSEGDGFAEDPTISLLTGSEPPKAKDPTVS

Question: How did the binding signal (FEV) turn out when ATTTGA was run?
Answer: 1.17 fold enrichment (6-mer frequency, TF over GST control)

Question: What about the binding signal (ETV5) of the same sequence?
Answer: 1.16 fold enrichment (6-mer frequency, TF over GST control)

Question: What about the binding signal (HSF1) of the same sequence?
Answer: 1.21 fold enrichment (6-mer frequency, TF over GST control)

Question: What about the binding signal (SPIC) of the same sequence?
Answer: 1.11 fold enrichment (6-mer frequency, TF over GST control)

Question: What about the binding signal (ELF4) of the same sequence?
Answer: 1.21 fold enrichment (6-mer frequency, TF over GST control)

Question: What about the binding signal (ELK4) of the same sequence?
Answer: 1.07 fold enrichment (6-mer frequency, TF over GST control)

Question: And the binding signal (ETV2)?
Answer: 1.16 fold enrichment (6-mer frequency, TF over GST control)

Question: What about the binding signal (ELF3) of the same sequence?
Answer: 1.16 fold enrichment (6-mer frequency, TF over GST control)

Question: What about the binding signal (CRX) of the same sequence?
Answer: 1.41 fold enrichment (6-mer frequency, TF over GST control)

Question: What about the binding signal (ETV1) of the same sequence?
Answer: 1.2 fold enrichment (6-mer frequency, TF over GST control)

Question: What about the binding signal (ERF) of the same sequence?
Answer: 1.14 fold enrichment (6-mer frequency, TF over GST control)

Question: And the binding signal (ETV3L)?
Answer: 1.25 fold enrichment (6-mer frequency, TF over GST control)

Question: What about the binding signal (ETS2) of the same sequence?
Answer: 1.2 fold enrichment (6-mer frequency, TF over GST control)

Question: What about the binding signal (SPDEF) of the same sequence?
Answer: 1.19 fold enrichment (6-mer frequency, TF over GST control)

Question: What about the binding signal (ETV7) of the same sequence?
Answer: 1.28 fold enrichment (6-mer frequency, TF over GST control)

Question: What about the binding signal (ELF5) of the same sequence?
Answer: 1.12 fold enrichment (6-mer frequency, TF over GST control)

Question: And the binding signal (ETV3)?
Answer: 1.21 fold enrichment (6-mer frequency, TF over GST control)

Question: And the binding signal (ETV6)?
Answer: 1.16 fold enrichment (6-mer frequency, TF over GST control)
